Screens (PubChem)
Sfp PPTase inh: blocks B. subtilis Sfp PPTase activity; Biochemical Sfp PPTase activity, qHTS; Potency, µM, most hits filed as inhibitors; hit rate 3.5% among 310,000; AID 1490;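 further: the enzyme is Sfp with the accession as filed and its product quenches rhodamine fluorescence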
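Compounds were incubated with enzyme (final 15 nM) for 15 min at room temperature before substrate addition started the reaction. Fluorescence at 525 nm excitation, 598 nm emission was recorded immediately and after 30 minutes.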
FBPA coupling cs: counter-screen for Giardia aldolase inhibitors: coupling enzyme system; activity change, negative = inhibition, % at 58.2 µM, hits read low; hit rate 0.67% among 290,000; coupling enzyme system counterscreen, AmpLite Red fluorescence; in the data active means activity change below about -30%
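Final compound at 57.5 uM, incubated 10 min at RT with coupling enzyme reagent (glyceraldehyde-3-phosphate), then 20 min with substrate and AmpLite Red detection. Fluorescence read at 525/598 nm; tests interference with the coupling assay, not aldolase inhibition.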
G9a inh: G9a (human) methyltransferase inhibition; Q96KQ7; G9a H3K9 monomethylation, AlphaScreen, 2 h; Potency, µM (highest dose often 102 µM), hits mostly inhibitors; hit rate 8.8% among 350,000; AID 504332; further: nearly all actives have a fitted effect of over 75% in size
Target sequence (Q96KQ7 913-1193 limits assumed): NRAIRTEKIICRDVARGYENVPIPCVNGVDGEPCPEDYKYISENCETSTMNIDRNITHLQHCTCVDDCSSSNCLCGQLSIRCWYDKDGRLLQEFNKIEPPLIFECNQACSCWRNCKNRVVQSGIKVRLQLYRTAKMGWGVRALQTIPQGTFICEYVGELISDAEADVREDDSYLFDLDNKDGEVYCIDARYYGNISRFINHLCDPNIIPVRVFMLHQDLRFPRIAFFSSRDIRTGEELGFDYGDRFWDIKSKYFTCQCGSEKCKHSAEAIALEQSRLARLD
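Compounds were preincubated with 20 nM G9a for 15 min, after which biotinylated H3K9 peptide (500 nM) and SAM (20 uM) started a 2 h room-temperature reaction. Monomethylated product was quantified by antibody-based AlphaScreen chemiluminescence.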
Tau FP inhib: blocks human tau fibril formation measured by polarization; K18 P301L tau heparin fibrillization, Alexa594 FP, 6 h; Potency, µM (top dose mostly 57.7 µM), usual class: inhibitors; hit rate 0.39% among 280,000; AID 1468; further: nearly all actives have a fitted effect of over 55% in size
Target sequence (P10636 561-689 P618L limits assumed): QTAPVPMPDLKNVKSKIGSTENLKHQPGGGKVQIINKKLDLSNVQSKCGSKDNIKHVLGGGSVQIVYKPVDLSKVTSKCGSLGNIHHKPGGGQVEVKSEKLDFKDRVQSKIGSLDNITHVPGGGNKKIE
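Steps: dispense K18 P301L tau (15 uM plus 0.24 uM Alexa 594 tracer, final) in pH 7 sodium acetate; add compound; add heparin (20 uM final); incubate 6 hr, 37 C; add ThT (30 uM final); after 1 hr ambient, read FP.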
Tau fluor cs: counter-screen for tau fibril formation inhibitors | Potency, µM (highest dose often 57.7 µM) | hit rate 0.93% among 280,000 | tau K18 P301L Alexa594 fluorescence, heparin fibrillization | AID 1463; further: nearly all actives have a fitted effect of over 55% in size
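Human tau K18 P301L (15 uM unlabeled, 0.24 uM Alexa 594-labeled) in 100 mM sodium acetate pH 7 with 20 uM heparin, 6 hr at 37 C. ThT 30 uM added, 1 hr ambient; Alexa 594 FP and total fluorescence read at 555/632 nm.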
Tau fibril ThT: inhibitors of human tau fibril formation, thioflavin T binding; recombinant tau K18 P301L (four-repeat tau fragment), heparin-induced fibrillization, ThT fluorescence; AID 1460; Potency, µM (highest dose often 57.4 µM), usual class: inhibitors; hit rate 2.1% among 270,000; P10636; further: nearly all actives have a fitted effect of over 55% in size
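Heparin-induced fibrillization of the P301L-mutant K18 repeat-domain fragment of human tau was followed by ThT binding in quantitative high-throughput format.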
Hits are given with their value; i = inactive; ? = inconclusive; nt = no result shown; ! = a repeat was not active; [ ] = dose if it differs, or a comment. In the library only some 11% were active in any assay of this set; here they are far more common. Unless noted, the call rests on the fitted dose curve; in most records, active means well fitted curve in the direction sought with a large enough effect; inconclusive means small, poorly fitted or top-dose-only effect, or another doubt; inactive means no such curve, though single readings can be large; an effect the other way counts as inactive or inconclusive.

SMILES	Sfp PPTase inh	FBPA coupling cs	G9a inh	Tau FP inhib	Tau fluor cs	Tau fibril ThT
COc1cc(-c2ccc(NC(C)=O)c(OC)c2)ccc1NC(C)=O	i	i	i	i	i	i
Cc1nn(C)c2c1c(C(F)(F)F)cc(=O)n2CC(=O)N1CCC(C)CC1	nt	nt	i	i	i	i
COc1ccc(C(=O)c2coc3c2C(=O)C(=O)c2ccccc2-3)cc1	32µM	-75	nt	?	?	2.8µM
CSc1nnc(NC(=O)c2nc(S(=O)(=O)Cc3ccccc3F)ncc2Cl)s1	?	i	28µM	nt	nt	nt
O=C(c1cccc([N+](=O)[O-])c1)n1nc(-c2ccccc2)nc1NCc1ccccc1	i	i	45µM	i	i	i
Cc1ccc2c3c1C1(C(=O)N3C(C)(C)CC2C)C(C#N)=C(N)Oc2cc(O)ccc21 (stereo not drawn)	i	i	i[12.7 µM]	i	i	i
CC(=O)Nc1ccc(Nc2nc(C)cc(C)n2)cc1	i	i	i	nt	nt	nt
CCOc1ccc(-c2nnc(SCC(=O)c3ccccc3)n2-c2ccccc2)cc1	nt	nt	i	i	i	?
CCOC(=O)C1CCCN(CC(=O)Nc2cc(C)cc(C)c2)C1 (stereo not drawn)	i	i	50µM	i	i	i
CCOC(=O)C1(CCCc2ccccc2)CCN(Cc2ccn[nH]2)CC1	i	i	50µM	?	i	i
O=C(Nc1nnc(-c2ccco2)o1)c1ccc(N2C(=O)CCC2=O)cc1	79.4µM	i	i	i	i	i
O=C(NCc1cccnc1)NC1(C(F)(F)F)Oc2ccccc2O1	i	i	39.8µM	i	i	i
CN1CCC/C1=C/C=C1\SC(=S)NC1=O	28.2µM	i	10µM	i	i	?
N#Cc1cccc(-c2nc3cnc(Oc4cccc(Cl)c4)nc3n(C3CC3)c2=O)c1	i	i	i[0.501 µM]	nt	nt	nt
O=C(c1ccc(CS(=O)c2ccccc2Cl)o1)N1CCN(c2ccccc2F)CC1 (stereo not drawn)	nt	nt	i	i	i	i
Cc1ccc(-c2csc(NCCn3c(C(F)(F)F)nc4ccccc43)n2)cc1	i	i	?	nt	nt	nt
CN1CCN(C(=O)c2ccc3c(c2)N(C)C(=O)/C(=C/c2cccc(Cl)c2)S3)CC1	i	nt	?	nt	nt	nt
C=CCn1c(-c2cccn(Cc3ccccc3)c2=O)n[nH]c1=S	i	i	40µM	i	i	i
Cc1ccc(C2C3=C(CC(C)(C)CC3=O)N=C3c4ccccc4C(=O)C32)cc1 (stereo not drawn)	i	i	5µM	i	?	?
CCOC(=O)c1sc2ccccc2c1S(=O)(=O)Nc1ccc(N(C)C)cc1	nt	nt	8.9µM	i	?	?
CCN(CCNC(=O)CC1Oc2ccccc2NC1=O)c1ccccc1 (stereo not drawn)	i	i	79µM	i	i	i
CCOC(=O)c1sc(N2N=C(C)C(N=Nc3cccc(C)c3)C2=O)nc1C (stereo not drawn)	i	i	50µM	nt	nt	nt
Cc1ccc(/C(O)=C2\C(=O)C(=O)N(c3cc(C)on3)C2c2cccc(Br)c2)cc1 (stereo not drawn)	?	i	i	i	i	i
Cc1ccc(C(=O)n2c(-c3ccccc3)cnc2SCC(=O)Nc2ccc(C)cc2C)cc1	i	i	35.5µM	i	i	?
O=C(O)c1cnn2c(-c3ccc(F)cc3)ccnc12	i	i	i	i	i	i
CCOC(=O)N1CCc2[nH]c3ccc(C)cc3c2C1	i	i	10µM	i	i	i
O=[N+]([O-])c1ccc(O)c(/C=N/Nc2nn[nH]n2)c1	i	i	i	i	i	?
COc1ccc(Cl)cc1NC(=O)CN1CCC(NC(=O)C2CC2)CC1	i	i	i	nt	nt	nt
